Results filed as inconclusive are left out. Active and inactive are the calls of the source. Unless noted, calls come from the whole dose curve; as a rule, active = well fitted curve in the direction sought with a large enough effect; inconclusive = small, poorly fitted or top-dose-only effect, or another doubt; inactive = no such curve, though single readings can be large; an effect the other way counts as inactive or inconclusive.
Assays:
[1] = qHTS Assay for Identification of Small Molecule Inducers of Hypoxia Response (AID 2120; active = well fitted curve in the direction sought with a large enough effect in the signal ratio, with a control signal flat, not every such curve was filed as active; the % refers to the signal ratio)
How it was run: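 HRE-beta-lactamase reporter in CellSensor HRE-bla ME-180 cells, 2500 cells/well in Opti-MEM with 0.5% dialyzed FBS; compounds tested as titration series, 17 h at 37 degrees C. CCF4 substrate 2.5 h at room temperature; AC50 from 460/530 nm ratio.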

[2] = biological target: Ferritin light chain (Equus caballus) (UniProt P02791); assay: qHTS Validation Assay for Identification of Novel General Anesthetics (AID 2323); note: series mostly up to about 77 µM
How it was run: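 Competitive displacement of the profluorescent anesthetic 1-AMA (50% saturated, PBS) from 10 uM apoferritin, 10 min, room temperature. Activity is normalized 380/535 nm fluorescence; concentration-response fitted with a four-parameter Hill equation.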

[3] = biological target: ATP-dependent DNA helicase Q1 (Homo sapiens) (UniProt P46063); assay: qHTS Validation Assay for Inhibitors of RecQ-Like Dna Helicase 1 (RECQ1) (AID 2353)
How it was run: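 50 nM RECQ1T1 preincubated 15 min with compound in Tris pH 8.0 buffer with MgCl2, DTT, Tween-20 and 2.5 ug/ml poly(dI-dC); started with 200 nM TAMRA/BHQ-2 forked duplex and 2 mM ATP. Unwinding read as fluorescence (525/598 nm), two reads 2 h apart.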

[4] = biological target: RecQ-like DNA helicase BLM (Homo sapiens) (UniProt P54132); assay: qHTS Validation Assay for Inhibitors of Bloom's syndrome helicase (BLM) (AID 2364)
How it was run: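 50 nM BLM preincubated 15 min at room temperature with compound in pH 8.0 Tris buffer containing 2.5 ug/ml poly(dI-dC); started with 200 nM TAMRA/BHQ-2 forked duplex and 2 mM ATP (final). Unwinding read as TAMRA fluorescence increase, two reads 2 h apart.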

[5] = Cytometric Cell-Based qHTS for Inhibitors of the mTORC1 Signaling Pathway in MEF (Tsc2-/-, p53-/-) Cells (AID 2660);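 note: percent of cells above a phospho-rpS6 to PI ratio cutoff in each well; series mostly up to about 38 µM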
How it was run: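 Immunofluorescence qHTS of rpS6 Ser235/236 phosphorylation: MEFs (Tsc2-/-, p53-/-) treated 24 h, 37 C, in DMEM + 10% FBS. Alexa-488 signal normalized to PI count, referenced to rapamycin (7.5 nM) and DMSO; PI cell number recorded for viability.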

[6] = High Content Imaging Cell-Based qHTS for Inhibitors of the mTORC1 Signaling Pathway in MEF (Tsc2-/-, p53-/-) Cells (AID 2666);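 note: percent of cells scored positive for phospho-rpS6 Ser235/236 immunostaining by imaging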
How it was run: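 Phospho-rpS6 (Ser235/236) immunofluorescence, normalized and scored as % positive cells using rapamycin and DMSO controls, was read in empty-vector Tsc2-/-, p53-/- MEFs after 24 h compound exposure at 37 C; propidium iodide counted cells.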

[7] = Validation screen for small molecules that induce DNA re-replication in MCF 10A normal breast cells (AID 463097); note: nearly all actives have a fitted effect of over 60% in size; note: potency is the fitted concentration of half-maximal effect
How it was run: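 Read-out is Hoechst total nuclear intensity by fluorescence scanning imager, flagging increased high-DNA-content nuclei. Compounds were incubated with MCF 10A cells for 48 hr (37 C, 5% CO2) before 40 min staining.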

[8] = biological target: Ubiquitin carboxyl-terminal hydrolase 2 (Homo sapiens) (UniProt O75604); assay: qHTS Validation Assay for Inhibitors of Ubiquitin-specific Protease USP2a Using CHOP2 as the Reporter (AID 463106)
How it was run: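 USP2 core (10 nM final) was preincubated with compound 30 min at RT in pH 8.0 Tris/CaCl2/beta-ME/CHAPS buffer. Ub-CHOP2 and reporter substrate (25 nM final each) were then added, with fluorescence (Ex 485/Em 531) read after 60 min. Data were normalized to NEM full inhibition and fitted to concentration-response curves.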

[9] = Cytometry Cell-Based qHTS for Inhibitors of the mTORC1 Signaling Pathway in MEF cells (AID 2668); note: potency is the fitted concentration of half-maximal effect
How it was run: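 Phospho-rpS6 (Ser235/236) immunofluorescence over PI signal, scored as % positive cells using thresholds from 7.5 nM rapamycin and DMSO wells, after 24 h compound exposure of WT-Tsc2-rescued Tsc2-/-, p53-/- MEFs. PI cell count recorded for viability.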

[10] = High Content Imaging Cell-Based qHTS for Inhibitors of the mTORC1 Signaling Pathway in MEF Cells (AID 2667); note: potency is the fitted concentration of half-maximal effect
How it was run: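 WT MEFs (Tsc2-/-, p53-/- re-expressing Tsc2), in DMEM + 10% FBS, were treated with compound for 24 h at 37 C. Cells were then fixed and stained for phospho-rpS6 Ser235/236 with propidium iodide as cell count. Values are % positive cells, with thresholds set against rapamycin-treated cells.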

Measured: Potency

Sequence of Ferritin light chain (Equus caballus) (P02791 2-175 limits assumed): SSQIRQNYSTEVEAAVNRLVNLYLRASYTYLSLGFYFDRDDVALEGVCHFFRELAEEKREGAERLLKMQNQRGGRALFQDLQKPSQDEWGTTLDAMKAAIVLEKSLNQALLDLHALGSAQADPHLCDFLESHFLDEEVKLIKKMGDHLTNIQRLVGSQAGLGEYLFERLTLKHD
Sequence of Ubiquitin carboxyl-terminal hydrolase 2 (Homo sapiens) (O75604 whole entry, looked up): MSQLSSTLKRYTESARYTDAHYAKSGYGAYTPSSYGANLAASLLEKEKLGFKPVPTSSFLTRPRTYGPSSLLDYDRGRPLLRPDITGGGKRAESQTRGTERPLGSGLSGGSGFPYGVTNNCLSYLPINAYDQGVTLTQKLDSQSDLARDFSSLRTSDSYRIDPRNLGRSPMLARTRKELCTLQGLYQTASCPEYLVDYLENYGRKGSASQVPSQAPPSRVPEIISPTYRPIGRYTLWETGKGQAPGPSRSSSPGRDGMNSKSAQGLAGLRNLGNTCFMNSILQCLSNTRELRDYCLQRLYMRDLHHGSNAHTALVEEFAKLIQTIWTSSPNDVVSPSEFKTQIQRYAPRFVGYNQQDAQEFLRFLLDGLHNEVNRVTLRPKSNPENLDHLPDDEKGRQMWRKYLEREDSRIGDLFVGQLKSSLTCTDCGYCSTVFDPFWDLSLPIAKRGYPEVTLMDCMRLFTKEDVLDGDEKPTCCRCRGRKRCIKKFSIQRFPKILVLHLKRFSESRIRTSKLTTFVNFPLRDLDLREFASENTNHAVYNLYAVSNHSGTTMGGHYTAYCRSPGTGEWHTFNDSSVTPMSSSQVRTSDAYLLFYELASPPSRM
Sequence of RecQ-like DNA helicase BLM (Homo sapiens) (P54132 whole entry, looked up): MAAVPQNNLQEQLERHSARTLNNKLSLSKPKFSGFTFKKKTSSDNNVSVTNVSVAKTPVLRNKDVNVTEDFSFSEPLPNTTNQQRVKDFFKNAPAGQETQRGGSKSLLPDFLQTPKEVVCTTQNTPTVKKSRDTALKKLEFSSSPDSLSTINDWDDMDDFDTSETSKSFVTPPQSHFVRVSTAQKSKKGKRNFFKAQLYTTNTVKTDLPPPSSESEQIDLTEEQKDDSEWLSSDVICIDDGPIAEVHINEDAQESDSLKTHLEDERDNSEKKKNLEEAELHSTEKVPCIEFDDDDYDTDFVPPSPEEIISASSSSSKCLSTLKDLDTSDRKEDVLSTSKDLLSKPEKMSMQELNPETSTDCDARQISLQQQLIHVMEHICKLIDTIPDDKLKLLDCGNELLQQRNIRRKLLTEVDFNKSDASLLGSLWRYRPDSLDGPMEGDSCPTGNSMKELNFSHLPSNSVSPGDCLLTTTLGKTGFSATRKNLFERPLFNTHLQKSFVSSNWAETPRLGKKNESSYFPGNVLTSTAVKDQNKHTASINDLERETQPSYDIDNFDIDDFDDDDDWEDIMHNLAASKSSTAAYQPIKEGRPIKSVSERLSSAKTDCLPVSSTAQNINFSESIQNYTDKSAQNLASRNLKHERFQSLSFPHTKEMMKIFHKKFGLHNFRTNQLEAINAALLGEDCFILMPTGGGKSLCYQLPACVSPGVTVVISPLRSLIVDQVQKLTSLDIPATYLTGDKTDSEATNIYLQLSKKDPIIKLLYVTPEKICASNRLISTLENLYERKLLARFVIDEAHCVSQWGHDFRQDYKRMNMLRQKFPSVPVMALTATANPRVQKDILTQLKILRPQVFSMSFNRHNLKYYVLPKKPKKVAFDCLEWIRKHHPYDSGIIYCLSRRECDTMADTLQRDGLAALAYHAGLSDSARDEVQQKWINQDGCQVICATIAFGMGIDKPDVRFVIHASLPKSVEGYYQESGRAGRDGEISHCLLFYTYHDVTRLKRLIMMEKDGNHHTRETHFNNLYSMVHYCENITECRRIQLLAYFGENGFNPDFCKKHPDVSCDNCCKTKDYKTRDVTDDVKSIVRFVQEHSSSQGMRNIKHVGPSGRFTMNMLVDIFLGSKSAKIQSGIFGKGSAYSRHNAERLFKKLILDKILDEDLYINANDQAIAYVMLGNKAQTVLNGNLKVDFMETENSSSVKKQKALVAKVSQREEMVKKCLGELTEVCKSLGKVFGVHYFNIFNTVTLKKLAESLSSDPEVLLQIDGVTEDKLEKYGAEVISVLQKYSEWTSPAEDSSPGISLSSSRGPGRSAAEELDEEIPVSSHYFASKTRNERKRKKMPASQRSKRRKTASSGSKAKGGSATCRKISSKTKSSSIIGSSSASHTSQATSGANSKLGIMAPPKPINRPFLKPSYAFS
Sequence of ATP-dependent DNA helicase Q1 (Homo sapiens) (P46063 whole entry, looked up): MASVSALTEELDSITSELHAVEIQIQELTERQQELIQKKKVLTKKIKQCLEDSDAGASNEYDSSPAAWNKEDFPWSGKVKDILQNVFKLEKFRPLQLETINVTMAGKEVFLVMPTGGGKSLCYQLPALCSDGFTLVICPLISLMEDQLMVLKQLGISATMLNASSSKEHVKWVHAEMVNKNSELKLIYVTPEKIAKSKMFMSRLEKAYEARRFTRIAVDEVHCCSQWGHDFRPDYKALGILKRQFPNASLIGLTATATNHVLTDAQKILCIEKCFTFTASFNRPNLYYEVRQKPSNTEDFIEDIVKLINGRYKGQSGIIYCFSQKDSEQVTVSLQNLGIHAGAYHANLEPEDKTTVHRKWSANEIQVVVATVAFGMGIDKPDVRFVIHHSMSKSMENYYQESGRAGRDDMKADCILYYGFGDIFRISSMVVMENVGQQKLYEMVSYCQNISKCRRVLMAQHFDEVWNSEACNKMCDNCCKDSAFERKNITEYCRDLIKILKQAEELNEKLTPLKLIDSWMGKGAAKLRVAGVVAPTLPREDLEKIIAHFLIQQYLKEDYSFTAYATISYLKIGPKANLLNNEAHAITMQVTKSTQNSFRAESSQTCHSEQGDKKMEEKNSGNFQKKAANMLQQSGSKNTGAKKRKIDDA

COc1ccc2c(c1)c(CC(=O)O)c(C)n2C(=O)c1ccc(Cl)cc1
not listed: [9] | [10]
inactive: all other assays above

COc1cc2nc(N3CCN(C(=O)C4COc5ccccc5O4)CC3)nc(N)c2cc1OC (centres undefined)
active: [9] 11.7 µM
not listed: [1] | [7] | [10]
inactive: all other assays above

O=C1N(c2ccccc2)c2ccccc2C1(Cc1ccncc1)Cc1ccncc1
not listed: [1] | [9] | [10]
inactive: all other assays above

CC(C(=O)O)c1cccc(C(=O)c2ccccc2)c1 (centres undefined)
not listed: [1] | [9] | [10]
inactive: all other assays above

Cn1c(=O)c2c(ncn2C)n(C)c1=O
not listed: [10]
inactive: all other assays above

O=c1c(-c2ccc(O)cc2)coc2cc(O)cc(O)c12
not listed: [2] | [4] | [10]
inactive: all other assays above

N[C@@H](Cc1c[nH]c2ccc(O)cc12)C(=O)O
not listed: [4] | [9] | [10]
inactive: all other assays above

NS(=O)(=O)c1cc2c(cc1Cl)NCNS2(=O)=O
not listed: [1] | [10]
inactive: all other assays above

CN(C)CCC=C1c2ccccc2C=Cc2ccccc21
not listed: [1] | [9] | [10]
inactive: all other assays above

COc1cc2nc(N3CCN(C(=O)c4ccco4)CC3)nc(N)c2cc1OC
active: [7] 15.8 µM
inactive: [2] | [3] | [4] | [5] | [6]

Cn1c(=O)c2[nH]cnc2n(C)c1=O
not listed: [1] | [9] | [10]
inactive: all other assays above

Nc1c2c(nc3ccccc13)CCCC2
not listed: [1] | [9]
inactive: all other assays above

CCCNCC(O)COc1ccccc1C(=O)CCc1ccccc1 (centres undefined)
active: [10] 16.5 µM
not listed: [1] | [9]
inactive: all other assays above

CC(CCc1ccc(O)cc1)NCCc1ccc(O)c(O)c1 (centres undefined)
not listed: [1] | [7] | [9]
inactive: all other assays above

CC(C)NCC(O)c1ccc(O)c(O)c1 (centres undefined)
not listed: [1] | [9] | [10]
inactive: all other assays above

CN(C)CCOC(c1ccccc1)c1ccccc1
not listed: [1] | [9] | [10]
inactive: all other assays above

O=C(CCCN1CCC(O)(c2ccc(Cl)cc2)CC1)c1ccc(F)cc1
not listed: [1] | [9] | [10]
inactive: all other assays above

CCC1(C)CC(=O)NC1=O (centres undefined)
not listed: [1]
inactive: all other assays above

CC[N+](CC)(CC)CCOc1cccc(OCC[N+](CC)(CC)CC)c1OCC[N+](CC)(CC)CC
not listed: [1]
inactive: all other assays above

COc1cc2c(c(OC)c1OC)-c1ccc(OC)c(=O)cc1[C@@H](NC(C)=O)CC2
not listed: [2] | [7] | [9]
inactive: all other assays above
